Assay outcomes (PubChem BioAssay)
KCC2 mod – KCC2 (human) Cl- transport modulation; Q9H2X9; KCC2 cells, thallium flux FluoZin-2 fluorescence; B-score of Tl+ flux slope (higher = more flux/activation; lower = inhibition) at 10 µM; actives 2.2% (n = 190,000); AID 1456;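 active = thallium flux slope and its plate-corrected score both differing from the plate sample mean at a set confidence after two filtering rounds, in either direction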;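 note: slope of fluorescence scaled to starting intensity during 10 to 20 s after thallium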
L major viab – reduces viability of Leishmania major promastigotes | resazurin fluorescence viability | inhibition, % at 10 µM | actives 9% (n = 200,000) | AID 1063; in the data active = inhibition above about 50%;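 note: promastigotes grown with compound for 44 hours at 28 °C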
Ins promoter up – MIN6 insulin promoter up-regulation. actives 0.3% (n = 190,000). MIN6 insulin promoter-GFP reporter, high-content imaging; active compounds read high. z-score at 5 µM;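 active = z-score above 3 at 5 µM with at least 500 cells counted in the well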
Insulin prom inh – TRM-6 insulin promoter activity inhibition; AID 1273; actives 0.9% (n = 130,000); inhibition, % at 2 µM; TRM-6 cells (human fetal islet line), insulin promoter-eGFP reporter, imaging; reporter expression induced with tamoxifen;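 active = inhibition above the mean plus 3 SD, with well images judged a real hit on visual review, cut at about 60% in these data, passing the limit was not always enough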
ROMK primary – human ROMK K+ channel modulation, primary screen | AID 1918 | P48048 | actives 2% (n = 130,000) | B-score at 10 µM | Tet-inducible ROMK, thallium flux fluorescence; actives lie on both sides;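 active = signal ratio slope over the read window, or its plate-corrected B-score, at least 3 SD from the plate mean, either direction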;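 note: B-score of the F/F0 ratio slope over 7 to 12 s after thallium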
Target sequence (P48048 whole entry, looked up): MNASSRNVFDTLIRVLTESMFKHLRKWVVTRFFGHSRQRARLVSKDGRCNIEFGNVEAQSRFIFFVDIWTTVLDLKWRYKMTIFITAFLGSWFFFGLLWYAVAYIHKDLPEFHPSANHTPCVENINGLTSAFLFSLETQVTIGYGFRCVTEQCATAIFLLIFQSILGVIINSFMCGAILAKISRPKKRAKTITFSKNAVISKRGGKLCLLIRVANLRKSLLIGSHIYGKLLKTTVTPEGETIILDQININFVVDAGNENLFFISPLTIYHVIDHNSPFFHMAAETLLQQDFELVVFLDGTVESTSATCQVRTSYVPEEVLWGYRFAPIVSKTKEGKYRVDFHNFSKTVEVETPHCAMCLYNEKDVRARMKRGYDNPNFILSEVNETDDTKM
WT yeast gro inh – growth inhibition of WT yeast, mitochondrial fusion screen. inhibition, % at 10 µM. AID 1362. actives 2.1% (n = 190,000). mitochondrial fusion phenotypic screen, WT strain; in the data active = inhibition above about 58%; tested in S. cerevisiae
* = called active by the depositor; · = not tested or not shown. Rows were chosen to be rich in hits. Some 12% of all compounds tested hit in one or more screens of this group.

SMILES	KCC2 mod	L major viab	Ins promoter up	Insulin prom inh	ROMK primary	WT yeast gro inh
CCC(C(=O)Nc1nc(C)c(C(=O)OC)s1)c1ccccc1 (stereo not drawn)	0.615	23.8	-0.9	·	0.00329	12.7
CCOC(=O)c1c(NC(=O)C(C)Sc2cccc[n+]2[O-])sc2c1CCN(Cc1ccccc1)C2 (stereo not drawn)	-1.15	9.0	-0.25	-80.7	·	20.2
CC1(CCc2ccc3c(c2)OCO3)NC(=O)c2ccccc2N1 (stereo not drawn)	1.31	99.9*	·	-37.0	-0.473	2.1
COc1cc(/C=N/NC(=O)C(Cc2c[nH]c3ccccc23)NC(=O)OCC(C)C)cc([N+](=O)[O-])c1OCc1ccccc1 (stereo not drawn)	0.0243	90.7*	-2.23	·	·	-8.8
Oc1ccc(C(=S)N2CCCCC2)cc1	0.744	-1.1	-0.02	-48.4	-0.615	4.1
CO/N=C/NC(=O)NOCc1ncc(C(F)(F)F)cc1Cl	0.526	-5.2	-0.03	-6.9	-0.833	-20.9
CC(=O)O[C@@H]1C[C@H]2C(C)=C[C@H]3OC(=O)[C@@H](C)[C@H]3C[C@H]2[C@]1(C)O	-0.317	·	·	·	·	·
CN=C(Nc1ccccc1)SC1CC(=O)N(c2cccc(OC)c2)C1=O (stereo not drawn)	0.815	14.0	1.11	·	-0.563	10.5
COc1ccc(Cl)cc1NC(=O)c1cc(-c2ccccc2O)n[nH]1	0.803	-9.6	-0.66	-28.6	0.0439	1.8
COc1cc(/C=C(\NC(C)=O)C(=O)Nc2ccc(NC(C)=O)cc2)ccc1OC(C)=O	0.591	57.4*	-0.2	16.9	0.606	0.1
CCCC(=O)NC(c1ccc(OC)cc1)c1ccc2cccnc2c1O (stereo not drawn)	1.4	100.4*	-4.04	7.1	0.553	-8.2
COC(=O)C1(C)NC(c2cccs2)C2C(=O)N(c3ccc(F)cc3)C(=O)C21 (stereo not drawn)	0.0656	-1.5	1.11	-14.3	·	1.8
Cc1cccc(/C=N/NC(=O)CN2CCCCCCC2)c1	0.994	-3.3	0	·	0.0321	-19.4
O=c1c2c(n3nnnc3n1-c1ccccc1)-c1ccccc1CC21CCCC1	0.809	-6.3	1.34	26.9	·	-1.0
CC(OC(=O)c1cc(-c2cccnc2)nc2ccccc12)C(=O)Nc1ccc2ccccc2c1 (stereo not drawn)	-0.805	74.9*	0.16	20.0	·	13.5
CC(C)CNC(=O)COC(=O)Cc1ccc(Cl)cc1	0.465	-3.8	0.62	·	-0.0765	9.7
O=C(C1CCCO1)N1CCN(C(=S)Nc2ccccc2)CC1 (stereo not drawn)	-0.598	53.2*	0.62	37.0	1.06	2.2
CCn1cc(C(=O)NCc2ccccc2)c(=O)c2cc(F)c(N3CCN(C(=O)c4ccco4)CC3)cc21	-1.26	95.4*	·	-37.9	-0.0013	39.9
C=CCc1cc(C(=O)N2CCCCC2)ccc1O	-1.22	5.6	-0.28	14.3	0.133	9.6
Cc1ccccc1C(=O)Nc1ccc(-c2nc3ccc(C(=O)c4ccccc4)cc3[nH]2)cc1	-0.844	97.7*	-0.61	-62.1	·	-13.8
COc1c(OC(C)=O)ccc(/C=C/c2ccc3ccccc3n2)c1[N+](=O)[O-]	·	-3.1	-0.05	-10.0	·	67.9*
O=C1N=C(N2CCOCC2)S/C1=C\c1ccncc1	-0.393	·	0.18	·	·	·
CN(C)c1cccc(C(=O)Nc2cccc(F)c2)c1	-0.282	4.2	-0.03	33.3	·	13.7
Clc1ccc(-c2nc3ccccn3c2CN2CCCCC2)cc1	-0.608	76.8*	-0.68	0.0	0.0474	11.9
CCc1ccc(/C=N/NC(=O)c2cc(-c3ccccc3OC)nc3ccccc23)s1	0.998	49.5	·	·	0.528	20.9
SMILES	KCC2 mod	L major viab	Ins promoter up	Insulin prom inh	ROMK primary	WT yeast gro inh
Cn1cc(C(=O)N/N=C/C(Br)=C/c2ccccc2)ccc1=O	0.0804	62.0*	-0.22	16.2	-0.00125	-5.4
COc1ccc2c(Cl)c(C(=O)N/N=C/c3ccc4c(c3)OCO4)sc2c1	-0.458	96.8*	0.87	·	0.0496	-2.8
CCCN(CCC)S(=O)(=O)c1ccc(C(=O)Nc2nnc(-c3cccc(OC)c3)o2)cc1	14.8*	97.7*	-1.01	37.9	0.0406	-0.8
OC(Cn1ccnc1)c1ccc(Cl)cc1Cl (stereo not drawn)	·	6.1	0.25	·	-0.00795	30.3
COC(=O)c1cnn(-c2ccc(C)c(C)c2)c1-n1cccc1	-0.397	64.9*	·	·	·	28.8
Oc1cccc(NC(=S)N=Nc2c(O)[nH]c3ccccc23)c1	-0.602	·	-0.16	·	0.179	·
CCC(CC)C(=O)Nc1ccccc1-n1cccc1	0.323	5.2	-0.24	·	·	-12.7
OCCN(CC(O)COc1ccccc1)CC(O)Cn1ccc2ccccc21 (stereo not drawn)	0.025	-2.0	-0.18	·	·	-27.7
COc1cc(C)c(S(=O)(=O)NC2CC(C)(C)NC(C)(C)C2)cc1C	·	4.1	-0.9	32.3	-1.8	-3.2
C=CCn1c(-c2ccc(S(=O)(=O)N3CCOCC3)cc2)csc1=Nc1ccccc1	0.226	-0.9	-0.91	-15.8	·	15.6
CC(=O)n1cc([C@H]2C=C(C(=O)N3CCN(Cc4ccccc4)CC3)O[C@@H](OCc3ccc(CO)cc3)C2)c2ccccc21	-0.555	31.1	0.65	·	·	12.8
Cc1nc(NCc2ccco2)c2c(C)c(C)sc2n1	·	31.0	-1.4	61.3	-2.27	1.6
Cc1c(C(=O)O)[nH]c2ccc([N+](=O)[O-])cc12	-0.174	-3.6	0.74	·	0.576	-11.5
CC(=O)CC(c1ccccc1)S(=O)(=O)c1ccc(C)cc1 (stereo not drawn)	-0.463	2.4	·	-28.6	·	-20.0
CCOc1c(OC(C)=O)ccc(/C=C/c2ccc3cccc(OC(C)=O)c3n2)c1[N+](=O)[O-]	-0.325	31.8	-0.16	-20.0	·	65.0*
O=[N+]([O-])c1cc(S(=O)(=O)NCCCN2CCOCC2)ccc1Cl	0.59	98.7*	-0.08	0.0	·	-8.8
COc1ccc(NC2=Nc3ccccc3N3C2=Nc2c(c(C)nn2-c2ccc(C)cc2)C3c2cccnc2)cc1 (stereo not drawn)	·	3.3	3.08*	37.5	-1.03	8.9
CN(Cc1ccccc1)c1nc2c(c(=O)[nH]c(=O)n2C)n1CCCc1ccccc1	-1.88	53.6*	-0.58	-35.5	·	48.4
COC(=O)c1ccc(CSc2nc3c(c(=O)n2-c2ccc(Br)cc2)SCC3)o1	-2.69	98.1*	-1.8	43.2	-1.41	14.7
Cc1ccc(NC(=S)N(CCN(C)C)C(C)c2ccco2)cc1C (stereo not drawn)	0.237	46.1	-0.28	-5.3	-0.00357	-3.7
Cc1cc(N=Cc2c(O)n(-c3ccc(C)c(C)c3)c(=O)c3ccccc23)no1	-0.0748	54.4*	-2.94	·	0.000803	1.7
Cc1cccc(-n2ccnc2SCC(=O)N2CCCc3ccccc32)c1C	0.332	59.6*	-0.61	·	·	36.9
COc1ccc(N(C(=O)c2ccccc2OC(C)=O)C(C)C2CC2)cc1 (stereo not drawn)	-0.167	99.8*	0.08	-11.4	0.313	-0.7
Cc1ccnc(NS(=O)(=O)c2ccc(NS(C)(=O)=O)cc2)n1	0.557	·	-0.45	·	0.269	·
O=C(Nc1nc(-c2cccs2)cs1)c1ccco1	-0.787	3.4	-0.44	27.3	-0.485	10.2
Cc1cc(NC(=O)CSCC(=O)N(c2ccc(F)cc2)C(C(=O)NC2CCCCC2)c2ccc(O)c(O)c2)no1 (stereo not drawn)	0.345	-3.0	-0.27	16.7	-1.3	-4.1
COc1ccc(Cn2c(SCc3cc(C)ccc3C)nc3cc(OC)c(OC)cc3c2=N)cc1	·	100.7*	-0.8	3.2	·	3.2
